# Publication PMC5540273 (PLoS ONE, 2017)
# Experiments:
# Conditions in all cases: concentration: 1 μM, replicates: in singlicate; n = 1
# SGK2 = test system: SGK2
# SGK3 = test system: SGK3
# SGK = test system: SGK
# SIK2 = test system: SIK2
# SIK = test system: SIK
# SLK = test system: SLK
# SNARK = test system: T1, SNARK
# T1 construct: gene NUAK2
# SNRK = test system: SNRK
# SRC = test system: SRC
# SRMS = test system: SRMS
# SRPK1 = test system: SRPK1
# SRPK2 = test system: SRPK2
# SRPK3 = test system: SRPK3
# STK16 = test system: STK16
# STK33 = test system: STK33
# STK35 = test system: STK35
# STK36 = test system: STK36
# STK39 = test system: STK39
# SYK = test system: SYK
# SgK110 = test system: SgK110
# 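Further: KINOMEscan kinase panel screen.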
compound,measurement,setting,value
CCCNC(=O)Nc1ccc(Oc2ncnc3ccn(C)c23)cc1,%Inh,SGK2,13%
same,%Inh,SGK3,0%
same,%Inh,SGK,1%
same,%Inh,SIK2,0%
same,%Inh,SIK,23%
same,%Inh,SLK,0%
same,%Inh,SNARK,0%
same,%Inh,SNRK,0%
same,%Inh,SRC,0%
same,%Inh,SRMS,0%
same,%Inh,SRPK1,25%
same,%Inh,SRPK2,0%
same,%Inh,SRPK3,10%
same,%Inh,STK16,11%
same,%Inh,STK33,0%
same,%Inh,STK35,0%
same,%Inh,STK36,32%
same,%Inh,STK39,0%
same,%Inh,SYK,0%
same,%Inh,SgK110,41%
CCC(=O)c1c(-c2ccccc2)c2cc(Cl)ccc2c(=O)n1Cc1cc(C(=O)NC2CC2)n(C)n1,%Inh,SGK2,5%
same,%Inh,SGK3,10%
same,%Inh,SGK,2%
same,%Inh,SIK2,55%
same,%Inh,SIK,1%
same,%Inh,SLK,0%
same,%Inh,SNARK,0%
same,%Inh,SNRK,0%
same,%Inh,SRC,0%
same,%Inh,SRMS,0%
same,%Inh,SRPK1,0%
same,%Inh,SRPK2,19%
same,%Inh,SRPK3,0%
same,%Inh,STK16,6%
same,%Inh,STK33,0%
same,%Inh,STK35,51%
same,%Inh,STK36,0%
same,%Inh,STK39,13%
same,%Inh,SYK,0%
same,%Inh,SgK110,11%
CCC(=O)c1c(-c2ccccc2)c2cc(Cl)ccc2c(=O)n1Cc1cc(S(C)(=O)=O)n(CC(F)F)n1,%Inh,SGK2,0%
same,%Inh,SGK3,0%
same,%Inh,SGK,0%
same,%Inh,SIK2,2%
same,%Inh,SIK,0%
same,%Inh,SLK,0%
same,%Inh,SNARK,10%
same,%Inh,SNRK,0%
same,%Inh,SRC,7%
same,%Inh,SRMS,0%
same,%Inh,SRPK1,0%
same,%Inh,SRPK2,2%
same,%Inh,SRPK3,0%
same,%Inh,STK16,0%
same,%Inh,STK33,0%
same,%Inh,STK35,0%
same,%Inh,STK36,0%
same,%Inh,STK39,0%
same,%Inh,SYK,0%
same,%Inh,SgK110,31%
CN(C)c1cc(-c2ccc3c(N)n[nH]c3c2)nc(N)n1 [GSK2219329],%Inh,SGK2,0%
same,%Inh,SGK3,3%
same,%Inh,SGK,5%
same,%Inh,SIK2,0%
same,%Inh,SIK,0%
same,%Inh,SLK,13%
same,%Inh,SNARK,0%
same,%Inh,SNRK,0%
same,%Inh,SRC,12%
same,%Inh,SRMS,0%
same,%Inh,SRPK1,0%
same,%Inh,SRPK2,0%
same,%Inh,SRPK3,0%
same,%Inh,STK16,0%
same,%Inh,STK33,0%
same,%Inh,STK35,0%
same,%Inh,STK36,0%
same,%Inh,STK39,0%
same,%Inh,SYK,17%
same,%Inh,SgK110,0%
COc1cc2nccc(Nc3ccc(OCc4ccc(NC(C)=O)cc4)cc3)c2cc1OC.Cl [GW440135],%Inh,SGK2,0%
same,%Inh,SGK3,0%
same,%Inh,SGK,2%
same,%Inh,SIK2,4%
same,%Inh,SIK,0%
same,%Inh,SLK,3%
same,%Inh,SNARK,0%
same,%Inh,SNRK,0%
same,%Inh,SRC,14%
same,%Inh,SRMS,20%
same,%Inh,SRPK1,42%
same,%Inh,SRPK2,12%
same,%Inh,SRPK3,23%
same,%Inh,STK16,2%
same,%Inh,STK33,15%
same,%Inh,STK35,3%
same,%Inh,STK36,29%
same,%Inh,STK39,3%
same,%Inh,SYK,6%
same,%Inh,SgK110,21%
COc1cccc(C2=C(Nc3cccc(C(=O)O)c3)C(=O)NC2=O)c1 [SB-390770],%Inh,SGK2,11%
same,%Inh,SGK3,48%
same,%Inh,SGK,8%
same,%Inh,SIK2,7%
same,%Inh,SIK,10%
same,%Inh,SLK,35%
same,%Inh,SNARK,72%
same,%Inh,SNRK,0%
same,%Inh,SRC,0%
same,%Inh,SRMS,0%
same,%Inh,SRPK1,8%
same,%Inh,SRPK2,24%
same,%Inh,SRPK3,11%
same,%Inh,STK16,8%
same,%Inh,STK33,2%
same,%Inh,STK35,12%
same,%Inh,STK36,4%
same,%Inh,STK39,0%
same,%Inh,SYK,30%
same,%Inh,SgK110,3%
O=C(NCCNc1ccnc(Nc2ccc(F)cc2)n1)Nc1ccc2c(c1)OCO2 [GSK1379882],%Inh,SGK2,13%
same,%Inh,SGK3,7%
same,%Inh,SGK,12%
same,%Inh,SIK2,0%
same,%Inh,SIK,0%
same,%Inh,SLK,0%
same,%Inh,SNARK,1%
same,%Inh,SNRK,0%
same,%Inh,SRC,0%
same,%Inh,SRMS,0%
same,%Inh,SRPK1,17%
same,%Inh,SRPK2,24%
same,%Inh,SRPK3,0%
same,%Inh,STK16,23%
same,%Inh,STK33,0%
same,%Inh,STK35,0%
same,%Inh,STK36,0%
same,%Inh,STK39,12%
same,%Inh,SYK,0%
same,%Inh,SgK110,0%
Cc1nnc(-c2ccc3ncn(-c4ccc(S(C)=O)cc4)c3c2)o1 (stereo not drawn),%Inh,SGK2,0%
same,%Inh,SGK3,0%
same,%Inh,SGK,0%
same,%Inh,SIK2,13%
same,%Inh,SIK,20%
same,%Inh,SLK,14%
same,%Inh,SNARK,0%
same,%Inh,SNRK,0%
same,%Inh,SRC,5%
same,%Inh,SRMS,0%
same,%Inh,SRPK1,0%
same,%Inh,SRPK2,0%
same,%Inh,SRPK3,0%
same,%Inh,STK16,29%
same,%Inh,STK33,0%
same,%Inh,STK35,0%
same,%Inh,STK36,22%
same,%Inh,STK39,0%
same,%Inh,SYK,0%
same,%Inh,SgK110,2%
Nc1ncnc2c1ncn2-c1cccc2ccccc12 [SKF-97184],%Inh,SGK2,21%
same,%Inh,SGK3,4%
same,%Inh,SGK,35%
same,%Inh,SIK2,0%
same,%Inh,SIK,0%
same,%Inh,SLK,0%
same,%Inh,SNARK,0%
same,%Inh,SNRK,2%
same,%Inh,SRC,8%
same,%Inh,SRMS,17%
same,%Inh,SRPK1,0%
same,%Inh,SRPK2,32%
same,%Inh,SRPK3,12%
same,%Inh,STK16,9%
same,%Inh,STK33,0%
same,%Inh,STK35,0%
same,%Inh,STK36,6%
same,%Inh,STK39,25%
same,%Inh,SYK,0%
same,%Inh,SgK110,31%
CCn1c(-c2nonc2N)nc2ccccc21 [SB-693162/GW549034],%Inh,SGK2,12%
same,%Inh,SGK3,62%
same,%Inh,SGK,12%
same,%Inh,SIK2,0%
same,%Inh,SIK,10%
same,%Inh,SLK,20%
same,%Inh,SNARK,51%
same,%Inh,SNRK,40%
same,%Inh,SRC,0%
same,%Inh,SRMS,0%
same,%Inh,SRPK1,0%
same,%Inh,SRPK2,0%
same,%Inh,SRPK3,24%
same,%Inh,STK16,23%
same,%Inh,STK33,15%
same,%Inh,STK35,0%
same,%Inh,STK36,0%
same,%Inh,STK39,37%
same,%Inh,SYK,0%
same,%Inh,SgK110,0%
COC(=O)c1c(-c2ccccc2)c2cc(Br)ccc2c(=O)n1Cc1ccc(NC(=O)CCC(=O)O)cc1,%Inh,SGK2,18%
same,%Inh,SGK3,0%
same,%Inh,SGK,6%
same,%Inh,SIK2,0%
same,%Inh,SIK,6%
same,%Inh,SLK,1%
same,%Inh,SNARK,0%
same,%Inh,SNRK,0%
same,%Inh,SRC,25%
same,%Inh,SRMS,0%
same,%Inh,SRPK1,0%
same,%Inh,SRPK2,10%
same,%Inh,SRPK3,20%
same,%Inh,STK16,15%
same,%Inh,STK33,0%
same,%Inh,STK35,0%
same,%Inh,STK36,8%
same,%Inh,STK39,14%
same,%Inh,SYK,0%
same,%Inh,SgK110,0%
COc1cc2ncn(-c3cc(OCc4ccc(S(C)(=O)=O)cc4)c(C(N)=O)s3)c2cc1OC [GW869979],%Inh,SGK2,24%
same,%Inh,SGK3,5%
same,%Inh,SGK,40%
same,%Inh,SIK2,0%
same,%Inh,SIK,0%
same,%Inh,SLK,29%
same,%Inh,SNARK,15%
same,%Inh,SNRK,2%
same,%Inh,SRC,11%
same,%Inh,SRMS,14%
same,%Inh,SRPK1,25%
same,%Inh,SRPK2,0%
same,%Inh,SRPK3,13%
same,%Inh,STK16,2%
same,%Inh,STK33,27%
same,%Inh,STK35,0%
same,%Inh,STK36,0%
same,%Inh,STK39,0%
same,%Inh,SYK,0%
same,%Inh,SgK110,0%
O=c1cc(N2CCOCC2)nc2n(Cc3ccc(F)c(Cl)c3)ccn12 [GSK2297099],%Inh,SGK2,0%
same,%Inh,SGK3,19%
same,%Inh,SGK,0%
same,%Inh,SIK2,0%
same,%Inh,SIK,0%
same,%Inh,SLK,0%
same,%Inh,SNARK,20%
same,%Inh,SNRK,0%
same,%Inh,SRC,0%
same,%Inh,SRMS,0%
same,%Inh,SRPK1,0%
same,%Inh,SRPK2,0%
same,%Inh,SRPK3,0%
same,%Inh,STK16,24%
same,%Inh,STK33,0%
same,%Inh,STK35,0%
same,%Inh,STK36,0%
same,%Inh,STK39,0%
same,%Inh,SYK,7%
same,%Inh,SgK110,8%
Cc1nnc(-c2ccc(C)c(-c3ccc(C(=O)O)cc3)c2)o1 [GW608005],%Inh,SGK2,0%
same,%Inh,SGK3,0%
same,%Inh,SGK,0%
same,%Inh,SIK2,0%
same,%Inh,SIK,0%
same,%Inh,SLK,0%
same,%Inh,SNARK,5%
same,%Inh,SNRK,0%
same,%Inh,SRC,0%
same,%Inh,SRMS,0%
same,%Inh,SRPK1,35%
same,%Inh,SRPK2,0%
same,%Inh,SRPK3,7%
same,%Inh,STK16,0%
same,%Inh,STK33,0%
same,%Inh,STK35,0%
same,%Inh,STK36,0%
same,%Inh,STK39,1%
same,%Inh,SYK,0%
same,%Inh,SgK110,0%
CCc1nc(-c2cccc(C)c2)c(-c2ccncc2)s1,%Inh,SGK2,0%
same,%Inh,SGK3,0%
same,%Inh,SGK,0%
same,%Inh,SIK2,4%
same,%Inh,SIK,2%
same,%Inh,SLK,26%
same,%Inh,SNARK,0%
same,%Inh,SNRK,9%
same,%Inh,SRC,0%
same,%Inh,SRMS,0%
same,%Inh,SRPK1,0%
same,%Inh,SRPK2,0%
same,%Inh,SRPK3,15%
same,%Inh,STK16,23%
same,%Inh,STK33,0%
same,%Inh,STK35,0%
same,%Inh,STK36,15%
same,%Inh,STK39,0%
same,%Inh,SYK,23%
same,%Inh,SgK110,0%
